# Calls of active or inactive are those of the source. Unless noted, the rule behind the calls is not given here.
# Legend:
# [1] = compounds binding Alexa647 anti-His antibody – biochemical, small-molecule microarray, 635 nm fluorescence, artefact control for SMM control protein annotation, primary screen (AID 1128); settings: higher = more signal;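 note: score merges feature fluorescence with signal-to-noise for each printed compound spot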
# [2] = test system: Human papillomavirus type 1a E7 protein (residues 1-88); experiment: HPV1a E7 small-molecule binders, primary screen, biochemical, small-molecule microarray, residues 1-88, 635 nm (AID 1129); settings: small-molecule microarray binding, fluorescence 635 nm; higher = more signal
# [3] = molecular target: Focal adhesion kinase 1 (Homo sapiens) (UniProt Q05397); experiment: PTK2 protein binding on printed compound slides – biochemical, small-molecule microarray, 635/667 nm fluorescence, BSA, DTT, primary screen (AID 1130); settings: 635 nm fluorescence, higher = more signal;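 note: composite of spot emission at 667 nm and signal to noise over triplicate slides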
# [4] = test system: Fibrinogen (Alexa647-labelled); experiment: Alexa647-fibrinogen binding to printed small molecules – biochemical, small-molecule microarray, 635/667 nm fluorescence, artefact control for SMM control-protein annotation, profiling panel (AID 1131); settings: fibrinogen-A647 binding fluorescence, higher = more signal;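 note: z-score merges 667 nm fluorescence with per-spot signal-to-noise over triplicate slides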
# [5] = molecular target: Follistatin (Homo sapiens) (UniProt P19883); experiment: FST protein binding to printed compounds – biochemical, small-molecule microarray, 635/667 nm fluorescence, primary screen (AID 1132); settings: 635 nm fluorescence, higher = more signal
# [6] = molecular target: Fibroblast growth factor 2 (Homo sapiens) (UniProt P09038); experiment: basic fibroblast growth factor binding to printed compounds – biochemical, small-molecule microarray, 635/667 nm fluorescence, primary screen (AID 1133); settings: FGF2, fluorescence 635/667, higher = more signal
# [7] = JC-1 mitochondrial potential readout, lung cancer cells – cell-based, A549, JC-1 fluorescence, basal, 24 h, 100 nL, profiling panel (AID 1138); settings: higher = more signal;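 note: A549 lung adenocarcinoma cells under basal conditions with no added stimulus; test concentration not given here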
# Lefty1 = Lefty1 protein binding to printed compounds – biochemical, small-molecule microarray, 635/667 nm fluorescence, primary screen (AID 1139); settings: fluorescence 635/667, higher = more signal
# [8] = test system: wheat germ agglutinin (Triticum aestivum), Alexa647-labelled; experiment: Alexa647-WGA lectin binding to printed small molecules – biochemical, small-molecule microarray, 635/667 nm fluorescence, artefact control for SMM control-protein annotation, profiling panel (AID 1140); settings: WGA-A647 binding, 635 nm fluorescence, higher = more signal;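 note: score merges 667 nm feature emission with signal to noise over triplicate slides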
# [9] = molecular target: Luciferin 4-monooxygenase (Photinus pyralis) (UniProt P08659); experiment: inhibition of purified Photinus pyralis luciferase – biochemical, luminescence, purified enzyme, 2006 set, primary screen (AID 1141); settings: purified firefly luciferase, SteadyGlo luminescence, 30 min; higher = more signal, called active from +8 up or from −8 down;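 note: cell-free assay with purified firefly luciferase at 100 ng per well in PBS; test concentration not given here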
# [10] = test system: Wnt5a (protein binding on small-molecule microarray); experiment: small molecules binding Wnt5a protein – biophysical, small-molecule microarray, 635/667 nm fluorescence, primary screen (AID 1142); settings: 635 nm fluorescence, higher = more signal;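 note: fluorescence read at 667 nm with signal to noise per printed feature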
# [11] = ATP-based viability of Huh7 replicon cells – cell-based, CellTiter-Glo luminescence, basal, 48 h, cytotoxicity control for HCV replication inhibitor project, primary screen (AID 1143); settings: higher = more signal, called active from +8 up or from −8 down;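 note: Huh7 hepatoma cells carrying a hepatitis C replication reporter with no stimulus; test concentration not given here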
# [12] = Pseudomonas biofilm growth suppression – PAO1 strain, BacTiter-Glo luminescence, LB-PBS, primary screen (AID 1144); settings: P. aeruginosa PAO1 biofilm, 12 h, higher = more signal
# [13] = basal CRE-LacZ reporter activity in PC12 – cell-based, unstimulated, primary screen (AID 1145); settings: no forskolin, luminescence, 4.5 h, higher = more signal, called active from +8 up or from −8 down
# [14] = forskolin-driven CRE-LacZ activity in PC12 – cell-based, CRE-LacZ reporter, forskolin-stimulated, primary screen (AID 1146); settings: luminescence, 4.5 h, higher = more signal, called active from +8 up or from −8 down;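 note: PC12 cells with 6xCRE LacZ reporter stimulated by forskolin 10 µM; beta-galactosidase reporter signal reflecting CREB driven transcription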
# [15] = molecular target: Streptavidin (Streptomyces avidinii) (UniProt P22629); experiment: compounds binding control protein streptavidin – biophysical, small-molecule microarray, 635/667 nm fluorescence, artefact control for SMM compound annotation, primary screen (AID 1147); settings: higher = more signal;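 note: signal reflects streptavidin binding to arrayed compounds as a control protein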
# [16] = probe aInhba binding on compound microarray – biochemical, small-molecule microarray, 635/667 nm fluorescence, primary screen (AID 1148); settings: higher = more signal;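 note: score merges 667nm spot fluorescence with signal-to-noise for antibody binding to printed compounds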
# Torsin-1A (Homo sapiens) [17] = molecular target: Torsin-1A (Homo sapiens) (UniProt O14656); experiment: TOR1A wild-type binding on microarray – cell lysate, small-molecule microarray, lysate, 635/667 nm, primary screen (AID 1149); settings: COS7 hTOR1A-WT lysate, 635 nm fluorescence, higher = more signal
# Torsin-1A (Homo sapiens) [18] = molecular target: Torsin-1A (Homo sapiens) (UniProt O14656); experiment: torsin A mutant lysate binding on microarrays – cell lysate, small-molecule microarray, COS7 lysate, 635/667 nm fluorescence, primary screen (AID 1150); settings: COS7 hTOR1A mutant lysate, 635 nm fluorescence, higher = more signal;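 note: score pools 667 nm emission and signal to noise measuring lysate protein binding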
# [19] = test system: Sonic hedgehog protein (Shh); experiment: Sonic hedgehog microarray binding compounds – biochemical, small-molecule microarray, 635/667 nm fluorescence, primary screen (AID 1151); settings: 635 nm fluorescence, higher = more signal;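 note: Shh protein binding to compounds spotted on small-molecule microarray slides; score combines spot fluorescence intensity with signal-to-noise across triplicate slides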
# Sequence of Luciferin 4-monooxygenase (Photinus pyralis) (P08659 whole entry, looked up): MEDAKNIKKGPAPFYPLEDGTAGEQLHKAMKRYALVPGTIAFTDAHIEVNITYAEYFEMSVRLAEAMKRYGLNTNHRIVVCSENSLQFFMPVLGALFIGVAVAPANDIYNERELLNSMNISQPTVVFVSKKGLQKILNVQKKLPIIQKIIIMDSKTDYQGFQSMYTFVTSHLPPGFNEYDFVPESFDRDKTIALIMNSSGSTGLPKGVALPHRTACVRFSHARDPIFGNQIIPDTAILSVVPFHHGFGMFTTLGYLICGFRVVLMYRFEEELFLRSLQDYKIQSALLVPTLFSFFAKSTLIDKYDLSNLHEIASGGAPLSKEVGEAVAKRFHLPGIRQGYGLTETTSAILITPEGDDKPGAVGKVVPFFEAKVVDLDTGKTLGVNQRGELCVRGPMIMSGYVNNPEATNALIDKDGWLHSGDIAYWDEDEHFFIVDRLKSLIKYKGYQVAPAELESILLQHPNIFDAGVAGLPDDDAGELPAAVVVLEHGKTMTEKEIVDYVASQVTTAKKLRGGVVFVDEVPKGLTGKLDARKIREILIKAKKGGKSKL
# Sequence of Torsin-1A (Homo sapiens) (O14656 whole entry, looked up): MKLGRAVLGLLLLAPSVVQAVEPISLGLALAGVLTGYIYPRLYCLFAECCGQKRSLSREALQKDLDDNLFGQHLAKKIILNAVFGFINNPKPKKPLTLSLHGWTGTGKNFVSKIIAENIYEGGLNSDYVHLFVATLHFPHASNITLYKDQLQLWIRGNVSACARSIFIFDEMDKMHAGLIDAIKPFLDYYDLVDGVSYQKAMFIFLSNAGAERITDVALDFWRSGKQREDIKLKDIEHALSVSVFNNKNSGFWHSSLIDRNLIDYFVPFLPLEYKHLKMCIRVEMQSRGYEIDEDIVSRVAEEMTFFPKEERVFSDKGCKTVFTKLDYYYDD
# Sequence of Fibroblast growth factor 2 (Homo sapiens) (P09038 whole entry, looked up): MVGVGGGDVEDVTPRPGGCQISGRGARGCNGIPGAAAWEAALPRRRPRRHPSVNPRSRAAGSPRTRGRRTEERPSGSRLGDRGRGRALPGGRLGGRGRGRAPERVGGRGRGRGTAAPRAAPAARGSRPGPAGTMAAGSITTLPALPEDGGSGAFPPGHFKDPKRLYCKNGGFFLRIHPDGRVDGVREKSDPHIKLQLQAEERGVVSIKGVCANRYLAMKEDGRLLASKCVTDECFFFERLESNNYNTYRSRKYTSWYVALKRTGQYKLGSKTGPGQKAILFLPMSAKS
# Sequence of Follistatin (Homo sapiens) (P19883 whole entry, looked up): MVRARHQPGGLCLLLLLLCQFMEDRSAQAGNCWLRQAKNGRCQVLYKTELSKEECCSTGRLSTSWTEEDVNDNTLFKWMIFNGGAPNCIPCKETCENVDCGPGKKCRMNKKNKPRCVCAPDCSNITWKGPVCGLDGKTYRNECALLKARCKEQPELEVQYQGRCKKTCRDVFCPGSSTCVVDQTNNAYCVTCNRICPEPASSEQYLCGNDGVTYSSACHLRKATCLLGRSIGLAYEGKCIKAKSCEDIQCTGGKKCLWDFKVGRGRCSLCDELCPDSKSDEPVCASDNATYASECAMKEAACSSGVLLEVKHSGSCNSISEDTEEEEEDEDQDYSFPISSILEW
# Sequence of Streptavidin (Streptomyces avidinii) (P22629 whole entry, looked up): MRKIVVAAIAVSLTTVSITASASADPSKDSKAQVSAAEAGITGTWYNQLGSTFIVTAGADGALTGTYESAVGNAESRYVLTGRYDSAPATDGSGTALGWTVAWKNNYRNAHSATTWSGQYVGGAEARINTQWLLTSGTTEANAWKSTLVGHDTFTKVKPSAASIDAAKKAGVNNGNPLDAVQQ
# Sequence of Focal adhesion kinase 1 (Homo sapiens) (Q05397 whole entry, looked up): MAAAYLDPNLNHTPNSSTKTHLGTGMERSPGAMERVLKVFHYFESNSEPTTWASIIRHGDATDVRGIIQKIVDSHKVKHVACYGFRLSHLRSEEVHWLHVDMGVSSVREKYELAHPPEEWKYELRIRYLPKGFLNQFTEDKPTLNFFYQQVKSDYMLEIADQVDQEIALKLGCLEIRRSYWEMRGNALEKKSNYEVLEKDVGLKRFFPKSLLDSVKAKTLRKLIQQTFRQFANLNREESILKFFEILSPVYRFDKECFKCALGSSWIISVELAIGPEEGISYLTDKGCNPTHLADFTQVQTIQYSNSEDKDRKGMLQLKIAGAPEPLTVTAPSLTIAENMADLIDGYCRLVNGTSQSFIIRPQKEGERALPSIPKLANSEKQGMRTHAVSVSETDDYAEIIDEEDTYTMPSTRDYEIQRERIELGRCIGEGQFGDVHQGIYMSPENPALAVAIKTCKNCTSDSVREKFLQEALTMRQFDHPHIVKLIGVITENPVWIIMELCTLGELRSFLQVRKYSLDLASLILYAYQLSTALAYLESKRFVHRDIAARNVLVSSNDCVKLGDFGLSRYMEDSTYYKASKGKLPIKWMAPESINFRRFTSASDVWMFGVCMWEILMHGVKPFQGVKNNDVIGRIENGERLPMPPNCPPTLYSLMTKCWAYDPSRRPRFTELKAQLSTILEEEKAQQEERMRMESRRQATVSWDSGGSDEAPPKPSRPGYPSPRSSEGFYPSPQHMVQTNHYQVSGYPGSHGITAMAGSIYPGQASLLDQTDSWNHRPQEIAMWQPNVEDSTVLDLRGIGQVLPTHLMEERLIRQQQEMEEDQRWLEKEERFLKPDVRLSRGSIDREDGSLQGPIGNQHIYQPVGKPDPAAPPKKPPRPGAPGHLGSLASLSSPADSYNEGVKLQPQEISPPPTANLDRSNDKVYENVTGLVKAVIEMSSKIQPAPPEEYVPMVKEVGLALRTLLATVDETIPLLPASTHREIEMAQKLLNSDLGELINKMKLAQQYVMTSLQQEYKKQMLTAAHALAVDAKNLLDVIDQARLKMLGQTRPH
SMILES,composite z-score [1],composite z-score [2],composite z-score [3],composite z-score [4],composite z-score [5],composite z-score [6],z-score [7],composite z-score (Lefty1),composite z-score [8],z-score [9],composite z-score [10],z-score [11],z-score [12],z-score [13],z-score [14],composite z-score [15],composite z-score [16],composite z-score (Torsin-1A (Homo sapiens) [17]),composite z-score (Torsin-1A (Homo sapiens) [18]),composite z-score [19]
O=C1C2C=CC(C(O)c3cccc4ccccc34)N(Nc3ccccc3)C2C(=O)N1c1ccccc1 (stereo not given),2.24,1.17,1.99,0.971,1.23,0.729,-0.39,0.576,0.753,-1.05 (inactive),0.336,-1.3 (inactive),-1.46 (inactive),0.429 (inactive),-0.637 (inactive),0.595,0.0705,0.327,0.463,0.296
N#Cc1ccc(NN2C(C(O)c3ccco3)C=CC3C(=O)N(c4ccccc4)C(=O)C32)cc1 (stereo not given),0.716,-0.0085,0.788,0.251,0.552,-0.302,-0.244,-0.231,0.754,-0.72 (inactive),0.0896,1.34 (inactive),-0.768 (inactive),-0.136 (inactive),0.2 (inactive),0.252,0.0183,0.135,-0.236,-0.0404
COC(=O)[C@@]1(Cc2ccc(OC)cc2)[C@H]2c3cc(C(=O)N(C)C)n(CCF)c3C[C@H]2CN1C(=O)c1ccccc1,1.9,1.25,0.842,1.01,0.887,0.127,0.486,-0.698,1.32,0.948 (inactive),0.17,-2.15 (inactive),0.475 (inactive),1.35 (inactive),-0.715 (inactive),2.2,0.515,0.3,0.541,-0.379
C=C(C(=O)CC[C@H](OC(=O)c1cccnc1)c1ccc(OCCO)cc1)C(C)C,0.423,0.54,0.091,0.917,1.05,0.859,0.531,1.31,-0.052,-2.26 (inactive),0.287,-2.33 (inactive),0.143 (inactive),17.9 (active),2.79 (inactive),0.548,-0.0857,1.12,0.541,1.47
COC(=O)C(CC#Cc1ccc2c(c1)[C@]1(C(=O)N2)[C@H](C(=O)N2CCc3cc(OC)c(OC)cc3C2)[C@H]2C(=O)O[C@H](c3ccccc3)[C@H](c3ccccc3)N2[C@@H]1c1ccc(OCCO)cc1)C(=O)OC,1.47,1.19,0.344,0.99,1.01,1.71,-1.29,0.928,1.23,-1.9 (inactive),0.5,-0.201 (inactive),-0.895 (inactive),0.865 (inactive),-0.474 (inactive),1.28,0.246,1.28,0.251,1.64
O=C1NC(=O)C2C1C=CC(C(O)c1ccc(-c3ccccc3)s1)N2Nc1ccccn1 (stereo not given),0.322,0.642,0.0118,0.347,0.689,0.0993,0.291,0.0042,0.807,-0.86 (inactive),0.368,0.429 (inactive),-0.505 (inactive),-0.329 (inactive),0.0978 (inactive),0.45,-0.0662,0.351,0.898,-0.0564
CC(C)CNC(=O)[C@@]1(C)c2ccccc2C(=O)N(Cc2ccccc2)[C@H]1c1ccc(CO)cc1,-0.97,-0.955,-0.846,-1.84,-0.976,-1.27,-0.504,-2.25,-1.4,0.182 (inactive),-0.368,0.0572 (inactive),0.789 (inactive),0.531 (inactive),0.172 (inactive),-1.18,-0.331,-1.5,-0.742,-1.02
CC(C)C[C@@H]1NC(=O)[C@@H]2C[C@H](C(=O)NCCCC[N+](C)(C)C)[C@H](c3cccc(OCCO)c3)N2C1=O,2.63,0.235,-0.584,-0.173,1.45,1.38,-0.69,1.47,-0.445,-0.45 (inactive),0.379,0.347 (inactive),-0.595 (inactive),-0.943 (inactive),-0.231 (inactive),0.154,-0.025,1.3,0.66,2.11
COc1ccc(C(=O)Nc2ccc(CN3C(=O)[C@]4(O[C@H](CCn5cc([C@H](O)c6ccccc6)nn5)[C@@H]([Si](C)(C)c5ccc(OC)cc5)[C@@H]4C)c4ccccc43)cc2)cc1,-0.271,-0.303,-0.288,0.107,0.971,-0.224,0.496,0.444,0.849,-0.363 (inactive),-0.0249,-6.51 (inactive),-0.675 (inactive),-0.375 (inactive),-1.22 (inactive),-0.19,-0.0044,0.33,0.223,0.666
CC(C)NC(=O)[C@@H]1c2ccccc2C(=O)N(Cc2cc(C(F)(F)F)cc(C(F)(F)F)c2)[C@H]1c1ccc(CO)cc1,0.913,1.16,0.528,0.936,1,0.507,1.98,0.312,0.375,0.487 (inactive),0.133,0.0274 (inactive),0.71 (inactive),0.0279 (inactive),0.296 (inactive),0.0544,0.136,0.275,0.0913,0.646
